Screens from PubChem BioAssay.
nsP2pro primary – blocks chikungunya virus nsP2 protease peptide cleavage; Q8JUX6; FRET peptide cleavage, nsP2pro, fluorescence 1 h; Potency, µM (top dose mostly 24.9 µM), inactives show at the highest dose activity change, negative = inhibition, most hits filed as inhibitors; 1.1% of 31,000 active; also: nearly all actives have a fitted effect of over 60% in size
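FRET cleavage of 2.5 uM peptide 2 by 150 nM CHIKV protease domain at pH 8.0 (Tris, Tween 20). Compounds at 7 concentrations (up to 25 uM) preincubated 15 min. Fluorescence read after 1 h at room temperature.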
nsP2 cell sec – cell-based CHIKV nsP2 protease inhibition, secondary; AID 1964100; cell-based CHIKV nsP2 protease reporter assay; shares compounds with nsP2pro primary; 10% of 450 active; Potency, µM (doses to about 51.1 µM), without a hit: at the highest dose activity change, negative = inhibition, most hits filed as inhibitors; also: nearly all actives have a fitted effect of over 70% in size
CHIKV NSP2 FL – full-length CHIKV NSP2 protease inhibition, selectivity | shares compounds with nsP2pro primary | Full-length CHIKV NSP2 protease enzymatic counterscreen | Potency, µM (highest dose often 50.7 µM), for inactives: at the top dose activity change, negative = inhibition, most hits filed as inhibitors | 39% of 410 active; also: nearly all actives have a fitted effect of over 65% in size
Furin counter – inhibits human furin in a CHIKV nsP2 protease selectivity counterscreen; 6% of 410 active; Potency, µM (doses to about 50.6 µM), for inactives: at the highest dose activity change, negative = inhibition, usual class: inhibitors; shares compounds with nsP2pro primary; Recombinant human furin enzymatic counterscreen, fluorogenic substrate
Target sequence (P09958 whole entry, looked up): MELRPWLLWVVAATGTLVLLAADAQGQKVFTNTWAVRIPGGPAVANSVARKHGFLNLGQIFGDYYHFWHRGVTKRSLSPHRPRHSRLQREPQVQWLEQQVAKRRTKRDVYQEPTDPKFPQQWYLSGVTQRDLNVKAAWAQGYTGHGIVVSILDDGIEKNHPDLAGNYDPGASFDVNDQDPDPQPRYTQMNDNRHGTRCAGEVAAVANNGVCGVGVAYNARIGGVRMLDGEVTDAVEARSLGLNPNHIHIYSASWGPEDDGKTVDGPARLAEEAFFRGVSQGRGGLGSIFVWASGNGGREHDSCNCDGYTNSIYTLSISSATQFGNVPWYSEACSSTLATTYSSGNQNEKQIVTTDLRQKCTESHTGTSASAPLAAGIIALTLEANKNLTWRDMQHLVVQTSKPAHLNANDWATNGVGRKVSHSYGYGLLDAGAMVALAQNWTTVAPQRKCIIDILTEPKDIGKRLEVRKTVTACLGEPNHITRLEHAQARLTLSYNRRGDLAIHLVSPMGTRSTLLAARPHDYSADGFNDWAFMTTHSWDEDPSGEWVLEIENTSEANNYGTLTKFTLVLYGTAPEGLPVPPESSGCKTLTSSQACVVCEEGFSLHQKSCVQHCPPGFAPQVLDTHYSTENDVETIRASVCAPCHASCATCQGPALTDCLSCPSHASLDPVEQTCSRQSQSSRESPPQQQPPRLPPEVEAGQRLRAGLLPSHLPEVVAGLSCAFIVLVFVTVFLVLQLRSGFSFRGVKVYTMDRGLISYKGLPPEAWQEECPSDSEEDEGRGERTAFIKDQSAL
nsP2 NS23 pep – selectivity test for CHIKV nsP2 protease inhibitors: endogenous NS2/3 peptide | AID 1964103 | Purified CHIKV nsP2 protease, endogenous NS2/3 peptide cleavage | shares compounds with nsP2pro primary | Potency, µM (titrated, usually from 51 µM), without a hit: top-dose activity change, negative = inhibition, most hits filed as inhibitors | 34% of 410 active; also: nearly all actives have a fitted effect of over 55% in size
Papain counter – inhibits papain in a CHIKV nsP2 protease selectivity counterscreen; shares compounds with nsP2pro primary; purified papain protease activity, enzymatic inhibition; Potency, µM (doses to about 51 µM), for the others: at the top dose activity change, negative = inhibition, actives largely listed as inhibitors; 5% of 410 active
nsP2pro conf qHTS – CHIKV nsP2 protease inhibition, confirmatory qHTS. shares compounds with nsP2pro primary. CHIKV nsP2 protease enzymatic activity, qHTS. Potency, µM (top dose mostly 25.5 µM), for the others: at the top dose activity change, negative = inhibition, actives largely listed as inhibitors. 43% of 410 active; also: nearly all actives have a fitted effect of over 75% in size
HCV NS3 4A cs – inhibits HCV NS3/4A protease in an nsP2pro selectivity counterscreen; 20% of 410 active; Potency, µM (doses to about 50.9 µM), hits mostly inhibitors; HCV NS3/4A protease biochemical counterscreen; shares compounds with nsP2pro primary; also: nearly all actives have a fitted effect of over 55% in size
Active calls of the source: *; i = inactive; ? = inconclusive; [ ] = remark or other dose. The full list was thinned out, with hits kept by preference. Calls follow the shape of the full dose curve. % is scaled to controls: 0 for no effect and ±100 for the full control effect; potency is read from the fitted curve at half-maximal effect.

SMILES	nsP2pro primary	others
COc1ccc([N+](=O)[O-])c(S(=O)(=O)c2ccccc2)n1	2.2µM*	nsP2 cell sec=1.8µM*;CHIKV NSP2 FL=13µM*;Furin counter=?;nsP2 NS23 pep=3.3µM*;Papain counter=-12%;nsP2pro conf qHTS=5.7µM*;HCV NS3 4A cs=?
C=C(C)[C@@H]1CC[C@]2(C)CC[C@]3(C)[C@H](CC[C@@H]4[C@@]5(C)CC[C@H](O)C(C)(C)[C@@H]5CC[C@]43C)[C@@H]12	-22%[10 µM]
O=C(Nc1cncnc1)c1cccs1	-3%
COC(=O)c1c(NC(=O)CCCOc2ccccc2C)sc2c1CCC(C)C2 (stereo unspecified)	-18%
CN1CCC(c2cn(C)c3ccc(OS(=O)(=O)c4c(F)cccc4F)cc23)CC1	105%
OCC1CN(c2ncccn2)CC12CCNCC2 (stereo unspecified)	4%
CCn1ccc(C(=O)N2CCc3nc(NC)nc(C(=O)N4CCCC4)c3C2)n1	i
CCS(=O)(=O)N1CCC(Oc2cccc(C(=O)NCc3ccccn3)c2)CC1	2%
CCOC(=O)C1=CN(CC(=O)Nc2ccccc2C(F)(F)F)S(=O)(=O)N=C1C	-7%
Cc1ccc(S(=O)(=O)Nc2cc(Cl)c(O)c3ccccc23)c(C)c1	2.5µM*	nsP2 cell sec=6.5µM*;CHIKV NSP2 FL=7.3µM*;Furin counter=-15%;nsP2 NS23 pep=1.8µM*;Papain counter=-10%;nsP2pro conf qHTS=2.2µM*;HCV NS3 4A cs=?
CNCc1ccc(C)c(NC(=O)c2ccc(Nc3nc(-c4ccccc4)c4ccccc4n3)cc2)c1	82%
CC(=O)c1ccc(N2CCN(c3ccc(NC(=O)c4cccs4)cc3C(=O)O)CC2)cc1	-28%
N#Cc1nc(-c2cccc3ccccc23)oc1NC1COC1	-15%
COc1cccc(Nc2ncnn3ccc(CN4CC[C@@H](N)[C@H](O)C4)c23)c1	39%
CC(C)(C)NCC(O)COc1ccccc1C#N (stereo unspecified)	-2%
O=[N+]([O-])c1cc(S(=O)(=O)Nc2ccc(O)c3ccccc23)ccc1Cl	5µM*	nsP2 cell sec=?;CHIKV NSP2 FL=16µM*;Furin counter=-18%;nsP2 NS23 pep=12µM*;Papain counter=?;nsP2pro conf qHTS=5.7µM*;HCV NS3 4A cs=i
COC(=O)c1c(NC(=O)/C(C#N)=C/c2ccc(OC)cc2)sc2c1C(C(=O)OC)CC2 (stereo unspecified)	-8%
Cc1ccc(-c2ccc(=O)n(CC(=O)NCCc3ccncc3)n2)cc1	-10%
CCCCNC(=O)CN1CCN(c2ncc(NC(=O)c3ccc(Cl)cc3)cc2C(=O)O)CC1	?	nsP2 cell sec=-16%;CHIKV NSP2 FL=15µM*;Furin counter=-3%;nsP2 NS23 pep=-5%;Papain counter=-9%;nsP2pro conf qHTS=-16%;HCV NS3 4A cs=i
Cc1nn(-c2ccccn2)c(C)c1[C@@H]1C=C[C@@H](NC(=O)CCC(=O)O)C1	3%[39.2 µM]
CC(=O)c1cc2cccc(OCC(O)CNC(C)C)c2o1 (stereo unspecified)	-4%
COc1ccc(CNc2nccc(CCC(F)(F)F)n2)cc1OC	i
Oc1cccc2cc(-c3ccccc3)cnc12	i
O=C(O/N=C1\c2ccccc2-c2nc3ccccc3nc21)c1ccco1	?	nsP2 cell sec=1%;CHIKV NSP2 FL=3.7µM*;Furin counter=-10%;nsP2 NS23 pep=?;Papain counter=2.6µM*;nsP2pro conf qHTS=3.2µM*;HCV NS3 4A cs=i
CN1CC(O)CN([S+](=O)([O-])c2cccs2)CC1=O (stereo unspecified)	-12%
Cc1cc(C)nc(NC(=S)N2CCN(c3ccc(Cl)cc3[N+](=O)[O-])CC2)c1	-5%
